Laboratory results: PubChem BioAssay AID1852 (Sanford-Burnham Center for Chemical Genomics, 2009)
The campaign covered roughly 2,500 compounds. About 1,100 (44%) were called active. So high a share suggests a set chosen from earlier hits. The list shows a part of the results. Values without a mark were called inactive.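 The calls were made as follows: active = inhibition above 50% at 4 µM in the single-point screen; inactive = inhibition of 50% or less.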

experiment: TNF-a-driven NF-kB reporter inhibitors, primary screen, selectivity assay for NOD1/NOD2 signaling inhibitor project, cell-based, HEK293T NF-kB-Luc, luminescence (AID 1852); settings: TNF-a induced, 14 h, at 4 µM, stronger effect = higher value

SMILES	inhibition
Brc1ccc2ncnc(NCc3cccnc3)c2c1	65.2% (active)
CC1CCN(S(=O)(=O)c2nnc(NC(=O)c3cccc(Cl)c3)s2)CC1	37%
Cc1nnc(N2CCCC(C(=O)Nc3cc(F)ccc3F)C2)c2nn(-c3ccccc3)c(C)c12 (stereo unspecified)	95.7% (active)
COc1ccc(OC)c(S(=O)(=O)Nc2ccc(O)c3ccccc23)c1	62.6% (active)
COc1ccc(-n2ncc3c(N(C)C4CCCCC4)ncnc32)cc1	23.2%
O=C(NCc1cc(Br)cc(Br)c1OC(=O)c1ccccc1[N+](=O)[O-])c1ccccc1	-35.5%
O=[N+]([O-])c1cc(Br)c(O)c(/C=N/Nc2nc3ccccc3s2)c1	79.2% (active)
COc1ccc(NC(=O)/C(Cl)=C(/Cl)S(=O)Cc2ccc(Cl)cc2)cn1 (stereo unspecified)	89% (active)
COc1cc(-c2cc(C(=O)Nc3ccc(N4CCOCC4)cc3)c3ccccc3n2)cc(OC)c1OC	21.8%
COC(=O)N1C(=O)[C@](CC(C)C)(c2ccccc2)N1C(=O)OC	45.2%
Cc1ccc(C(C)NC(=S)NC2CCCCC2)cc1C (stereo unspecified)	24.8%
CC1(C)N=C(N)N=C(N)N1c1ccc(OCCCOc2ccccc2)c(Cl)c1	59.9% (active)
COc1ccc(Nc2oc(COc3ccccc3OC)nc2C#N)cc1	77.8% (active)
O=C1/C(=C/c2ccc(O)c([N+](=O)[O-])c2)SC(=S)N1Cc1ccccc1	88.5% (active)
Cc1cccc(CS(=O)(=O)c2ncc(Cl)c(C(=O)Nc3ccc(F)cc3)n2)c1	43%
O=C(Nc1ccc(Cl)cc1)c1cccc(N2C(=O)C3C4CCC(C4)C3C2=O)c1 (stereo unspecified)	3.3%
COc1ccc(Br)cc1/C=C/C(=O)c1ccc(NC(C)=O)cc1	94.8% (active)
CC1Sc2ccc(S(=O)(=O)N3CCC(C(=O)Nc4ccc(Cl)cc4)CC3)cc2NC1=O (stereo unspecified)	44%
COc1ccc2c(c1)c(=O)oc1c(C)c(OCc3ccc(C(=O)O)cc3)ccc12	34.1%
COc1ccc2c(c1OC)C(=O)OC2Nc1nc(-c2ccccc2)cs1 (stereo unspecified)	62.2% (active)
CC(C)C[C@H](NC(=O)c1nc[nH]c1C(=O)N(C)Cc1ccccc1)C(=O)OC(C)(C)C	26.1%
Cc1cc(C)c(S(=O)(=O)/N=C2/C=C(Sc3ncn[nH]3)C(=O)c3ccccc32)cc1C	75.1% (active)
CC1CN(C(=O)/C=C/c2ccc([N+](=O)[O-])s2)CC(C)O1 (stereo unspecified)	41%

SMILES	inhibition
Cc1c(Cl)cccc1NC(=S)N=Nc1c(O)n(CN2CCOCC2)c2ccccc12	70.8% (active)
Cc1nn(C(C)(C)C)c(C)c1/C=N/OC(=O)Nc1ccc(Cl)c(Cl)c1	94% (active)
CCN(C(=O)c1cnc(N2CCN(c3ncccn3)CC2)c2ccccc12)c1cccc(Cl)c1	46.7%
O=[N+]([O-])c1ccc(O)c(-c2cc(C(F)(F)F)nc(-c3ccccc3)n2)c1	93.6% (active)
COc1ccc(N(C(=O)CCl)C(C(=O)NC2CCCCC2)c2cccnc2)cc1 (stereo unspecified)	87.1% (active)
Cc1cc(C)c(C(=O)/C=C/c2cccc3ccccc23)c(=O)[nH]1	92.8% (active)
C[C@@H](C(=O)Nc1ccc2ccccc2c1)[C@@H]1C[C@@]1(C)[C@@H](NC(=O)c1cnccn1)c1ccccc1	-2.6%
Cc1ccc(Nc2cc(C)nn2-c2nc(C)cc(=O)[nH]2)cc1	107% (active)
C=C(CCC(=O)c1ccccc1)C(=O)c1ccccc1	-0.6%
NC(=S)Nc1cccc2cn[nH]c12	75.7% (active)
CCn1nc(NS(=O)(=O)c2ccc([N+](=O)[O-])cc2)c2cc3cccc(C)c3nc21	19.3%
Cc1oc2c(F)c(F)c(F)c(F)c2c1S(=O)(=O)Nc1cccc(C(F)(F)F)c1	87.4% (active)
COc1ccccc1CN(Cc1nc2ccccc2c(=O)[nH]1)S(=O)(=O)c1ccc2ccccc2c1	92.1% (active)
Cc1ccc(Cn2ccsc2=NC(=O)CCl)cc1	46.5%
COc1ccc(OC)c(-c2csc(NC(=O)C3=NNC(=O)CC3)n2)c1	37.1%
Cc1cc(NC(=O)c2cccs2)n(-c2nc3ccccc3[nH]2)n1	35.4%
CCC(=O)Nc1nc2ccccc2n1Cc1ccccc1Cl	75.1% (active)
Cc1ccc2c(c1)N(C)/C(=C/c1cccc[n+]1C)S2	24.9%
Cc1ccc(S(=O)(=O)Nc2ccccc2C(=O)Nc2nc(-c3ccc(F)cc3)cs2)cc1	79.9% (active)
O=C(NCCc1ccccc1)c1ccc2c(c1)OCO2	-77.5%
Fc1ccc(NC(=S)Nc2nccs2)cc1	73.6% (active)
Cn1cc(S(=O)(=O)N2CCc3ccccc32)cc1C(=O)Nc1ccc(Cl)cc1	24.7%
Cc1ccc(C)c(N2CCN(C(=O)CCS(=O)(=O)c3ccc4c(c3)NC(=O)C(C)S4)CC2)c1 (stereo unspecified)	74.4% (active)

SMILES	inhibition
Cc1ccccc1NC(=O)COC(=O)c1ccc(S(C)(=O)=O)c([N+](=O)[O-])c1	13%
O=c1nc(/C=C/c2cc([N+](=O)[O-])ccc2Cl)cc(C(F)(F)F)[nH]1	-16.6%
COc1ccccc1Nc1nc(-c2sc(NC(=O)c3ccco3)nc2C)cs1	82.3% (active)
CCn1nc(C)c(C(=O)Nc2cc(Oc3cc(C)cc(C)c3)cc([N+](=O)[O-])c2)c1C	24.6%
CCC(=O)NC(c1ccc(C)cc1)c1cc([N+](=O)[O-])c2cccnc2c1O (stereo unspecified)	84.6% (active)
O=C(O)CCCN1C(=O)/C(=C\C(Cl)=C\c2ccccc2)SC1=S	77.9% (active)
O=C(N/N=C/c1ccccn1)c1cc(-c2ccc(Cl)cc2)nc2ccccc12	104% (active)
O=[N+]([O-])c1cccc(NC(=S)Nc2nc(-c3ccc(Cl)cc3Cl)cs2)c1	64.3% (active)
COc1cc2c(cc1OC)C(c1ccc(-c3cc(Cl)ccc3Cl)o1)=NCC2	26.5%
CCOC(=O)c1sc(N2C(=O)C(O)=C(C(=O)c3ccco3)C2c2cccc([N+](=O)[O-])c2)nc1C (stereo unspecified)	23.8%
CC(=O)c1c(C)[nH]c(C(=O)Nc2nc(-c3ccccc3)c(C)s2)c1C	-37.3%
O=C(O)COc1ccc(-c2nccc(-c3ccccn3)n2)cc1	43.3%
Cc1ccc(NC(=O)/C=C/c2ccc([N+](=O)[O-])s2)c(C)c1	100% (active)
CN(C)c1ccc(-c2noc(C3CCN(S(=O)(=O)c4cccc(Cl)c4)CC3)n2)cc1	31%
COc1ccccc1CNS(=O)(=O)c1ccc2c(c1)N(C(C)=O)CC(C)S2 (stereo unspecified)	35.3%
O=C(O)c1cccc(N/N=C/c2cccs2)c1	-23%
Cn1cccc1Cc1nnc(SCC(=O)Nc2cccc(F)c2)n1-c1ccc(F)cc1	-4.7%
O=C(c1cc2nc(-c3ccc(F)cc3)cc(C(F)(F)F)n2n1)N1CCCCC1c1cccnc1 (stereo unspecified)	34.3%
COc1cccc(N=Nc2c(N)[nH]n3c(=O)cc(-c4ccccc4)nc23)c1	75.4% (active)
O=C(NCc1ccccc1)C1=C[C@@H](c2csc3ccccc23)C[C@@H](OCCCCO)O1	69.1% (active)
CCn1c(=O)cc(SCC(=O)Nc2ccc(C)cn2)c2ccccc21	35.4%
O=c1c2c(nc3c(-c4ccc(Cl)cc4)c[nH]n13)CCCC2	75.3% (active)
O=C(CNC(=O)c1cccc(Br)c1)N/N=C/c1cc(Br)cc(Br)c1O	11.3%

SMILES	inhibition
Cc1ccc(C(C)C)c(OCc2ccc(C(=O)N/N=C/c3cccc(O)c3O)cc2)c1	17.2%
Cc1nc(N2CCN(c3ccccn3)CC2)c2c(C)c(C(=O)N3CCN(c4ccccc4F)CC3)sc2n1	-27.6%
CC(=O)c1c(C)[nH]c(C(=O)OCC(=O)Nc2sc3c(c2C#N)CCCC3)c1C	58.6% (active)
Cc1ccc(C)c(N=Nc2ccc(O)c3ncccc23)c1	42.5%
O=C(CSc1nc2nc(-c3cccs3)cc(C(F)(F)F)c2c(=O)[nH]1)Nc1c(F)c(F)c(F)c(F)c1F	92.5% (active)
Cn1c2ccccc2c(=O)c2c(=O)n(C3CCCCC3)c(-c3ccco3)nc21	78.9% (active)
Cc1cc(C=O)c(C)n1-c1ccc(N2CCCCC2)c([N+](=O)[O-])c1	47.6%
COc1cc(/C=C2\CCC/C(=C\c3ccc(O)c(OC)c3)C2=O)ccc1O	9.3%
CC(=O)N(c1ccccc1Cl)S(=O)(=O)c1ccc(Cl)cc1	9.8%
Cc1nc(C)c(C(=O)NNS(=O)(=O)c2ccc3ccccc3c2)s1	21.5%
N#CC1=C(N)N2C(=C(C#N)C1c1cccc(Br)c1)Nc1ccccc12 (stereo unspecified)	89.3% (active)
Cc1cccc(-n2c(SCC(=O)N3CCC(C(=O)O)CC3)nc3ccccc3c2=O)c1C	74.3% (active)
CCCC(Oc1ccc(Br)cc1)c1nc2c3cc(OC)c(OC)cc3nc(=S)n2[nH]1 (stereo unspecified)	104% (active)
O=C(CCc1nnc(-c2ccc(-c3ccccc3)cc2)o1)N1CCCCC1	-6.8%
Cc1ccc(-c2n[nH]c(=O)c3ccccc23)cc1S(=O)(=O)Nc1ccccc1	14.6%
COC(=O)Cc1[nH]n(-c2nc3ccccc3s2)c(=O)c1C(C)=Nc1ccc(OC)cc1	30.8%
COc1cccc(NC(=O)CSc2nc3ccccc3c(=O)n2C)c1	12.1%
O=C(CCl)N1N=C(c2ccco2)CC1c1cccs1 (stereo unspecified)	56% (active)
O=C(CSc1nnnn1C1CC2CCC1C2)Nc1ccnc2ccccc12 (stereo unspecified)	54.8% (active)
C/C(=N\NC(=O)c1ccc(-c2ccccc2)cc1)C1C(=O)c2ccccc2C1=O	93.6% (active)
N=c1c2c(n(Cc3ccc(Cl)cc3)c3c1CCC3)CCC2	12.4%
N#C/C(=N\Nc1cccc(C(F)(F)F)c1)C(=O)c1csc(-c2cccnc2)n1	80.5% (active)
